Screening results as filed in PubChem BioAssay.
DUSP3 inh: VHR1 phosphatase inhibitors, primary screen, biochemical, absorbance, uHTS | AID 1654, 2009 | recombinant VHR phosphatase, pNPP absorbance | 290,000 compounds, 0.52% hits | Dual specificity protein phosphatase 3 (Homo sapiens), P51452 | inhibition, % at 13.3 µM; in the data active means inhibition above about 50%
Target sequence (P51452 whole entry, looked up): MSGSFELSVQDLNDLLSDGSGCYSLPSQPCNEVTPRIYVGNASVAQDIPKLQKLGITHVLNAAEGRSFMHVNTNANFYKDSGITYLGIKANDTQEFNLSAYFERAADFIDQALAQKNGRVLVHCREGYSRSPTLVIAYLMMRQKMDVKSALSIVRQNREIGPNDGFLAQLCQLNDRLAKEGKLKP
Sa ugtP lethal: growth inhibition of ugtP-null S. aureus, primary screen, RN4220 ugtP deletion, OD600; growth inhibition, % (test concentration not listed); 16 h; 330,000 compounds, 0.54% hits; in the data active means growth inhibition above about 68%
RN4220 kill: growth inhibition of S. aureus RN4220, primary screen, OD600; inhibition, % (no concentration beside the values); 330,000 compounds, 0.33% hits; AID 1259311, 2017; 16 h; in the data active means inhibition above about 85%
PriA SSB inh: inhibitors of Klebsiella pneumoniae PriA binding to SSB C-terminal tail, primary screen, biochemical, AlphaScreen | PriA–SSB C-terminal tail interaction (Klebsiella pneumoniae) | AlphaScreen SSBct-PriA binding, biotinylated peptide | inhibition, % at 33 µM | 430,000 compounds, 0.6% hits; in the data active means inhibition mostly above about 37%, no sharp cut-off; inactive means mostly below about 20%
CCHF vOTU inh-1: CCHFV vOTU protease inhibitors, primary screen, biochemical, Pep-AMC substrate, fluorescence. inhibition, % at 11.5 µM. 370,000 compounds, 0.55% hits. AID 651958, 2012. Crimean-Congo hemorrhagic fever virus L polyprotein viral ovarian tumor (vOTU) protease …
CCHF vOTU inh-2: CCHFV vOTU protease inhibitors, confirmation, biochemical, Pep-AMC substrate, fluorescence; shares compounds with CCHF vOTU inh-1; Recombinant CCHFV vOTU; inhibition, % at 11.5 µM; 1,900 compounds, 17% hits; AID 686976, 2013
Hits are given with their value; - = inactive; . = no result shown. Only some compounds are listed: those with a hit (about 1.5% of all), similar ones and a draw of the others. Unless noted, no stated cut-off is given here; in the data, active means inhibition above about 30%; inactive means the rest.

SMILES	DUSP3 inh	Sa ugtP lethal	RN4220 kill	PriA SSB inh	CCHF vOTU inh-1	CCHF vOTU inh-2
CCOC(=O)N1CCN(C2=C(NS(=O)(=O)c3ccc(C)cc3)C(=O)c3ccccc3C2=O)CC1	-	-	-	-	82	81
C=CCN(CC=C)C(=S)Nc1ccc2nsnc2c1	-	-	-	-	51	87
O=C(CSc1ccccn1)Nc1cccc([N+](=O)[O-])c1	-	-	-	-	-	.
O=C1NCCN1C(=O)Nc1ccc2c(c1)N(C(=O)C1CC1)CC2	.	.	.	-	.	.
COc1ccc(C(=O)NNS(=O)(=O)c2ccc(OC)cc2)cc1	58	-	-	-	-	.
CCOc1ccc(CC(=O)Nc2cccc(-c3ccc4nnc(-c5cccs5)n4n3)c2)cc1	.	.	.	-	.	.
O=C(CSc1nnc(-c2ccccc2)n1Cc1ccco1)Nc1ccc(OCc2ccccc2)cc1	.	.	.	.	32	-
CCn1c(COc2ccc3ccccc3c2C)nnc1SCC(=O)Nc1cccc(C(=O)O)c1	-	-	-	-	32.9	-
CNCC(=O)Nc1ccc(Cl)c(C(F)(F)F)c1	-	-	-	-	-	.
O=C(c1ccc(Cn2ccnc2)cc1)N1CC(Oc2nc3ccccc3s2)C1	.	.	.	-	.	.
Cc1ccc([N+](=O)[O-])cc1N(CC(=O)Nc1ccc(S(=O)(=O)Nc2cccc(C(F)(F)F)c2)cc1)S(C)(=O)=O	-	-	88	-	30	-
CCc1nnc(NN=Cc2c(C)[nH]c3ccccc23)n1N	.	-	-	-	.	.
COc1ccc(CNC(=O)N2CCC(S(=O)(=O)Cc3ccco3)CC2)cc1OC	.	.	.	-	.	.
O=C1c2cccc(O)c2C(=O)c2c(O)cccc21	-	.	.	.	.	.
CC(=O)Nc1ccc(/C=N/NC(=S)NC(C)C)cc1	-	.	.	.	36	-
CCOc1ccccc1N(C)C(=O)c1cn(CC)c(=O)c2cc(OC)c(OC)cc12	-	-	-	-	-	.
COC(=O)/C=C(\I)C(=O)OC	.	.	.	-	.	.
Cc1ccc(S(=O)(=O)N2CCN(CCn3cccn3)CC2)c(C)c1	.	.	.	-	.	.
O=C(O)CCCNc1cc(N2CCN(C(=O)c3ccco3)CC2)c2noc3c2c1C(=O)c1ccccc1-3	-	.	.	41	32	81
O=[N+]([O-])c1cc(Br)c2c(c1)CCN2	.	.	.	.	30	-
CCOc1ccc2nc(N3CCC(C(=O)NC4CCCCC4)CC3)sc2c1	-	-	-	-	-	.
CCOC(=O)C1(Cc2cccc(Cl)c2)CCCN(C(=O)c2ccc(COC)s2)C1 (stereo not given)	-	.	.	-	31	-
Cc1ccc(S(=O)(=O)Nc2nc3c(s2)C(=O)CC(C)(C)C3)cc1	-	-	-	-	30	-
CC1(C)CC[C@]2(C(=O)O)CC[C@]3(C)C(=CC[C@@H]4[C@@]5(C)CC[C@H](O)C(C)(C)[C@@H]5CC[C@]43C)[C@@H]2C1	-	.	.	-	-	.
CCN(c1ccc(OC)cc1)S(=O)(=O)c1cc(-c2cc(C)no2)ccc1OC	-	-	-	-	31	-
SMILES	DUSP3 inh	Sa ugtP lethal	RN4220 kill	PriA SSB inh	CCHF vOTU inh-1	CCHF vOTU inh-2
Cc1ccsc1/C=N/Nc1nc(=O)[nH]nc1C	-	.	.	.	-	.
Cc1[nH]c2ccccc2c1/C=N/Nc1nncn1N	-	.	.	.	113	-
Cc1cc2nc(NCc3ccccn3)sc2cc1C	.	.	.	-	.	.
O=C(/C=C/NNC(=O)c1ccccc1)c1ccccc1	52	-	-	-	-	.
COC(=O)C1=C(C)N(Cc2ccccc2)C(=NCCc2c[nH]c3ccccc23)N[C@H]1c1cccc(F)c1	.	.	.	-	-	.
CC(=O)N1CCc2cc(S(=O)(=O)NC(C(=O)Nc3ccc4c(c3)OCCO4)C(C)C)ccc21 (stereo not given)	-	-	-	-	29.8	-
COc1cc(C=C2C(=O)C=CC2=O)ccc1O	.	.	.	.	41	-
O=C(NC1(O)C(=O)c2ccccc2C1=O)c1ccccc1	-	-	-	-	49	31
Cc1[nH]n(-c2ccccc2)c(=O)c1C(c1cccc([N+](=O)[O-])c1O)c1c(C)[nH]n(-c2ccccc2)c1=O	-	-	-	-	33	-
COc1cccc(OCc2cc(C(=O)NC3CCOCC3)no2)c1	-	-	-	-	-	.
